Our source for the growth values is PubChem BioAssay (NCI).

Compounds without any hit were thinned out: in the full panel of roughly 83,000, 20% have a hit.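 Assay: single dose, 48 h. Readout: percent growth (0 = no net growth; negative = cell death). Active: <10.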 Values without a mark were called inactive. Calls of active or inactive are those of the source.

Among the test systems are DU-145 prostate; K-562 leukemia; MALME-3M melanoma; MDA-MB-231 breast; RXF 393 renal; SF-268 CNS; SF-295 CNS; SF-539 CNS; UACC-257 melanoma; M14 melanoma; HCT-15 colon; SNB-75 CNS; SNB-19 CNS; U251 CNS; PC-3 prostate; SK-MEL-5 melanoma; UACC-62 melanoma; LOX IMVI melanoma; SK-MEL-28 melanoma; HT29 colon.
Assay in all cases: NCI-60 one-dose screen, 48 h (100 = growth as untreated, 0 = no growth, -100 = all killed)
Common to all, as to conditions: 10 µM unless noted

`CS(=O)(=O)c1ccc(N/N=C/c2c(-c3ccc(S(C)(=O)=O)cc3)[nH]c3ccc(F)cc23)cc1`: the growth in the experiment with DU-145 prostate is 39.9%; in the experiment on K-562 leukemia, 10.5%; with MALME-3M melanoma, 10.7%; in the experiment on MDA-MB-231 breast it was 29.6%; in the experiment with RXF 393 renal, -10.9% (active); in the experiment with SF-268 CNS it was 39.3%. Besides, the growth in the experiment with SF-295 CNS was -52.8% (active); in the experiment on SF-539 CNS it was -19.8% (active); in the experiment with UACC-257 melanoma, 14.1%; in the experiment with M14 melanoma, 32.9%; in the experiment on HCT-15 colon, 62.7%; in the experiment with SNB-75 CNS it was 38.8%. Also, the growth with SNB-19 CNS was 26.1%; with U251 CNS, 11.2%; in the experiment on PC-3 prostate it was 33.9%; in the experiment on SK-MEL-5 melanoma it was -35.4% (active); in the experiment with UACC-62 melanoma it was 25.7%; in the experiment with LOX IMVI melanoma, 3.68% (active). For the same compound, in the experiment with SK-MEL-28 melanoma, the growth was 14.7%.
For `CCNCCNc1cc(-c2ccc(C(=O)OC)cc2)c(C#N)c2nc3ccccc3n12`, the growth with DU-145 prostate was 38.1%; in the experiment with K-562 leukemia, 2.65% (active); in the experiment on MALME-3M melanoma, 88.5%; with MDA-MB-231 breast, 0.164% (active); in the experiment with RXF 393 renal it was 16%; in the experiment with SF-268 CNS it was 30.8%. For the same compound, the growth in the experiment on SF-295 CNS is -62.1% (active); with SF-539 CNS it was -80.1% (active); in the experiment with UACC-257 melanoma, 53.1%; with M14 melanoma, 31.5%; in the experiment on HCT-15 colon it was 45.8%; in the experiment on HT29 colon it was 4.67% (active). For the same compound, the growth is -38.2% (active) with SNB-75 CNS; 41.8% with SNB-19 CNS; -29% (active) in the experiment with U251 CNS; 54.1% in the experiment on PC-3 prostate; 71.6% in the experiment with SK-MEL-5 melanoma; -53.4% (active) with LOX IMVI melanoma. The growth in the experiment with SK-MEL-28 melanoma was 17%.
Consider `OCCCCc1nccc2c1[nH]c1ccccc12`, for which the growth with DU-145 prostate was 114%; in the experiment on K-562 leukemia, 79.8%; with MALME-3M melanoma, 115%; in the experiment with MDA-MB-231 breast it was 94.8%; with RXF 393 renal, 65.7%; in the experiment on SF-268 CNS, 105%. For the same compound, the growth in the experiment with SF-295 CNS was 102%; in the experiment on SF-539 CNS, 90.8%; in the experiment on UACC-257 melanoma it was 113%; in the experiment with M14 melanoma, 102%; in the experiment on HCT-15 colon, 104%; in the experiment on HT29 colon, 94.6%. Further, the growth in the experiment on SNB-75 CNS was 80.5%; with SNB-19 CNS it was 110%; in the experiment on U251 CNS, 108%; in the experiment on SK-MEL-5 melanoma, 97.5%; in the experiment on UACC-62 melanoma, 96.8%; in the experiment with LOX IMVI melanoma, 99.8%. For the same compound, the growth with SK-MEL-28 melanoma is 111%.
`COc1cc2c(=O)n(CCCn3ccnc3)c3c4cc5c(cc4ccc3c2cc1OC)OCO5`: the growth in the experiment on DU-145 prostate was 15.2%; in the experiment on K-562 leukemia, 24%; in the experiment with MALME-3M melanoma, 39.9%; with MDA-MB-231 breast it was 7.7% (active); in the experiment with RXF 393 renal, -27% (active); with SF-268 CNS it was 29%. Also, the growth is -18.4% (active) in the experiment with SF-295 CNS; -20.2% (active) in the experiment with SF-539 CNS; 3.98% (active) with UACC-257 melanoma; -4.48% (active) with M14 melanoma; 10.1% in the experiment on HCT-15 colon; -24% (active) with HT29 colon. Moreover, the growth in the experiment on SNB-75 CNS was 1.74% (active); in the experiment with SNB-19 CNS, 19.3%; in the experiment on U251 CNS, -2.14% (active); in the experiment on PC-3 prostate, 11.6%; in the experiment with SK-MEL-5 melanoma it was -75.9% (active); in the experiment with LOX IMVI melanoma, -62.4% (active). For the same compound, the growth in the experiment on SK-MEL-28 melanoma is 40.1%.
As to `O=C(Oc1ccc[nH]c1=O)c1cc([N+](=O)[O-])cc([N+](=O)[O-])c1`, the growth is 123% with DU-145 prostate; 87.1% in the experiment on K-562 leukemia; 156% with MALME-3M melanoma; 114% in the experiment on MDA-MB-231 breast; 83.3% with RXF 393 renal; 116% in the experiment with SF-268 CNS. The growth is 113% with SF-295 CNS; 99.3% in the experiment with SF-539 CNS; 19.7% in the experiment with UACC-257 melanoma; 101% with M14 melanoma; 103% in the experiment on HCT-15 colon; 112% in the experiment on HT29 colon. In addition, the growth is 97.1% in the experiment on SNB-75 CNS; 114% with SNB-19 CNS; 109% in the experiment with U251 CNS; 105% with SK-MEL-5 melanoma; 114% with UACC-62 melanoma; 99.5% with LOX IMVI melanoma. For the same compound, the growth with SK-MEL-28 melanoma was 122%.
For the compound `O=C1N(c2ccccc2)C(=S)N[C@]12[C@H](c1ccccc1)C1CCCN1[C@]21C(=O)NC2C=CC(Cl)=C[C@H]21` (some centres not stated), the growth with DU-145 prostate is 103%; with K-562 leukemia it was 81.5%; in the experiment on MALME-3M melanoma, 97%; in the experiment on MDA-MB-231 breast, 88.4%; with RXF 393 renal it was 100%; in the experiment with SF-268 CNS, 101%. Moreover, the growth is 103% in the experiment on SF-295 CNS; 103% in the experiment with SF-539 CNS; 69.8% with UACC-257 melanoma; 81.9% in the experiment on M14 melanoma; 100% in the experiment on HCT-15 colon; 82.6% in the experiment with HT29 colon. The growth in the experiment with SNB-75 CNS was 96.6%; in the experiment on SNB-19 CNS it was 101%; in the experiment on U251 CNS, 85%; in the experiment on PC-3 prostate, 47.8%; in the experiment on SK-MEL-5 melanoma, 93.1%; in the experiment on LOX IMVI melanoma, 100%. The growth with SK-MEL-28 melanoma is 117%.
As for `O=C1NC(=S)S/C1=C\N1N=C(c2ccc(Cl)cc2)CC1c1ccc(F)cc1` (configuration not stated), the growth was 98.5% with DU-145 prostate; 59.8% with K-562 leukemia; 83.7% in the experiment on MALME-3M melanoma; 80.9% with MDA-MB-231 breast; 73.8% in the experiment on RXF 393 renal; 85.9% with SF-268 CNS. Further, the growth with SF-295 CNS was 92.4%; in the experiment with SF-539 CNS, 89.5%; in the experiment on UACC-257 melanoma, 107%; in the experiment on M14 melanoma it was 87.7%; in the experiment with HCT-15 colon, 78.5%; in the experiment with HT29 colon, 85.5%. Further, the growth in the experiment with SNB-75 CNS is 76.1%; in the experiment with SNB-19 CNS, 81.7%; in the experiment on U251 CNS it was 68.7%; with PC-3 prostate it was 81.6%; in the experiment with SK-MEL-5 melanoma, 77.8%; in the experiment on LOX IMVI melanoma, 80.6%. In addition, in the experiment on SK-MEL-28 melanoma, the growth was 103%.
Consider `Cc1nc2ccc(C(=O)NCc3cc(C(=O)O)c(C)o3)cc2nc1C`, for which the growth is 105% in the experiment on DU-145 prostate; 110% in the experiment on K-562 leukemia; 93.4% with MALME-3M melanoma; 101% in the experiment with MDA-MB-231 breast; 97.4% with RXF 393 renal; 91.4% in the experiment with SF-268 CNS. The growth with SF-295 CNS is 102%; in the experiment with SF-539 CNS, 96.2%; with UACC-257 melanoma, 87.2%; with M14 melanoma, 91.4%; in the experiment with HCT-15 colon, 105%; in the experiment with HT29 colon it was 95.6%. The growth with SNB-75 CNS was 79.4%; in the experiment with SNB-19 CNS it was 101%; in the experiment on U251 CNS it was 96.8%; with PC-3 prostate, 90%; with SK-MEL-5 melanoma, 105%; in the experiment with UACC-62 melanoma, 94.8%. Besides, in the experiment with SK-MEL-28 melanoma, the growth is 103%.
